Screening data as filed in PubChem.
The list is not random: actives were taken first. Their share in the collection is about 6%.
D1 ag: Allosteric Agonists of the Human D1 Dopamine Receptor: qHTS; HEK293 T-REx D1 cells, calcium flux, agonist mode; AID 504660, 2011; 360,000 compounds, 1% hits; activation, % at 2 µM; in the data active = activation above about 30%
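Inducible HEK293 T-REx D1 cells, force-coupled to calcium signalling, were plated at 4000 cells/well with tetracycline and held overnight at 30 C. After no-wash calcium dye loading, compound-evoked calcium rise over 180 s flagged agonists.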
D1 potentiator: Potentiators of Human D1 Dopamine Receptor: qHTS. D(1A) dopamine receptor (Homo sapiens), P21728. HEK293 TREx D1 cells, calcium flux, dopamine EC20 potentiation. potentiation, % at 10 µM. 360,000 compounds, 0.036% hits. AID 504651, 2011; in the data active = potentiation above about 30%
D3 ag: qHTS of D3 Dopamine Receptor Agonist: qHTS. D(3) dopamine receptor (Homo sapiens), P35462. D3R DiscoveRx beta-arrestin cells, luminescence, 90 min. max activation, %. 410,000 compounds, 0.58% hits. AID 652048, 2013; in the data active = max activation above about 30%
Target sequence (P35462 whole entry, looked up): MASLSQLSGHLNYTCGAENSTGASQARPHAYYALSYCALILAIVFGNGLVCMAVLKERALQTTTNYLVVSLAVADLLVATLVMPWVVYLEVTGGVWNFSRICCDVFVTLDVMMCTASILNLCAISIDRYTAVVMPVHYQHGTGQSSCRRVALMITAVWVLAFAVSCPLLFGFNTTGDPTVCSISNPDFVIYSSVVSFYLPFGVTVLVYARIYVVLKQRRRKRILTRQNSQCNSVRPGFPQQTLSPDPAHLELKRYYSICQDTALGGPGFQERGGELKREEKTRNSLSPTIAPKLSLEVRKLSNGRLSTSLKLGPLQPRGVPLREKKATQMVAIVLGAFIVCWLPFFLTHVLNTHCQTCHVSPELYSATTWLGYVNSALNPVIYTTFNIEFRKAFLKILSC
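Agonist-mode cell screen: cells plated at 1500/well and incubated overnight at 37 °C, then exposed to library compounds for 90 min at 37 °C. Detection reagent was added for 30–60 min at room temperature, and luminescence was read.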
DRD3 antagonist: qHTS of D3 Dopamine Receptor Antagonist: qHTS; D(3) dopamine receptor (Homo sapiens), P35462; D3R cells, DiscoveRx beta-arrestin luminescence, antagonist mode; hits give low values; max response, negative = inhibition, %; 360,000 compounds, 2.5% hits; AID 652054, 2013; in the data active = max response below about -50%; inconclusive = no clear call, values can overlap the other calls
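Cells expressing the human receptor were seeded at 1500 cells/well, incubated overnight at 37 degrees C in 5% CO2, then exposed to library compounds with dopamine controls for 90 minutes at 37 degrees C before luminescent detection.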
D1 antagonist: Antagonist of Human D 1 Dopamine Receptor: qHTS; HEK293 TREx D1 cells, calcium flux, dopamine EC80; hits give low values; activity change, negative = inhibition, % at 10 µM; AID 504652, 2011; 360,000 compounds, 3.2% hits; D(1A) dopamine receptor (Homo sapiens), P21728; in the data active = activity change below about -30%
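Tetracycline-induced HEK293 T-REx cells with force-coupled D1 receptor were loaded with a no-wash calcium dye. Compound was added after a 10 s baseline and read kinetically for 180 s; EC80 dopamine was then added and calcium flux followed another 180 s.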
A number is an active result; n = inactive; u = inconclusive; x = no result given; ! = a repeat was not active.

SMILES	D1 ag	D1 potentiator	D3 ag	DRD3 antagonist	D1 antagonist
COc1cc2c(cc1OC)CN(C1CCC(C(C)(C)C)CC1)CC2 (centres undefined)	x	x	n	-88	x
CCCC(c1nnnn1C1CCCCC1)N1CCN(c2ncccn2)CC1 (centres undefined)	n	n	n	u	n
Cc1ccc(-n2c(C)nc3ccsc3c2=O)cc1	x	x	n	n	x
CCOc1ccccc1NC(=O)Cn1c(=O)n(CCCC(=O)NCCOC)c(=O)c2cc(OC)c(OC)cc21	n	n	n	x	n
COC(=O)c1cccc(N2C(=O)C(Cl)=C(N3CCOCC3)C2=O)c1	n	n	n	n	n
COc1cc(CN2CCC(C(=O)NC(c3ccccc3)c3ccsc3)CC2)cc(OC)c1 (centres undefined)	x	x	n	u	x
Cc1ccc2nc(-c3ccc(C#N)cc3)c(Cc3cccc(Cl)c3)n2c1	x	x	n	-53	x
COc1ccc(CNC(=O)CN(c2ccccc2)S(=O)(=O)N(C)C)cc1	n	n	n	n	-32!
CCOc1ccc(C(=O)c2cn(Cc3ccc(OC)cc3)c3cc(OC)c(OC)cc3c2=O)cc1	n	n	n	x	n
O=c1cc(C(F)(F)F)[nH]c2ccc(OC(F)(F)F)cc12	n	n	33	n	n
CC(C)(C)OC(=O)NCCCCCc1nnc(SCC(N)=O)o1	n	n	n	n	-39
CCCCCCc1cc2cc(S(=O)(=O)c3ccc(C)cc3)c(=O)oc2cc1O	n	n	n	n	n
COC(=O)c1cc2sc(Cl)cc2n1Cc1nc(-c2ccccc2F)oc1C	n	n	n	x	n
O=C(Cn1cnc2ccccc2c1=O)c1ccccc1	n	n	n	n	n
COc1cc(NC(=O)c2cc(-c3ccccc3O)no2)cc(OC)c1OC	n	n	n	x	n
COC(=O)Cc1c(C)c2ccc(OCC(=O)N3CCOCC3)cc2oc1=O	n	n	n	u	-32.2
COc1ccc(C(CNC(=O)c2cccc([N+](=O)[O-])c2)N2CCOCC2)cc1 (centres undefined)	n	n	n	x	n
CCn1c(SCC(=O)Nc2ccc(Cl)cc2)nc2nc3c(cc2c1=O)CCCC3	n	n	n	n	n
O=C(O)c1nn(Cc2ncc(-c3cccc(Cl)c3)o2)c(=O)c2ccccc12	n	n	33	n	n
CCC(OC(=O)c1ccco1)C(=O)NCc1ccc(C)cc1 (centres undefined)	n	n	n	n	-76.8
O=[N+]([O-])c1ccc(C(O)CN2CCN(c3ccccc3)CC2)cc1 (centres undefined)	n	n	34	n	n
Cc1noc(C)c1COc1ccc(C(=O)NCC2CCCO2)cc1 (centres undefined)	n	n	n	-52.2	n
Cc1cc(O)c(C(c2cccc(F)c2)N2CCN(c3ccccc3)CC2)c(=O)n1Cc1ccco1 (centres undefined)	n	n	n	x	n
Cc1ccc(CNC(=O)c2sc3nc(-c4ccccc4)cn3c2C)cc1	n	n	n	x	n
O=C(Nc1cccc(Cl)c1)Nc1cnccn1	n	n	n	n	-45.4
SMILES	D1 ag	D1 potentiator	D3 ag	DRD3 antagonist	D1 antagonist
COc1ccc(OC)c(-n2nnnc2SCC(=O)Nc2ccc(C(=O)N3CCCCC3)cc2)c1	n	n	32.9	n	n
O=C(c1ccccc1)C(CN1CCCCC1)c1ccccc1 (centres undefined)	x	x	n	-77	x
Cc1ccc(C)c(OCCOCCn2c(-c3ccc(Br)cc3)nc3ccccc3c2=O)c1C	n	n	n	x	n
Cc1ccccc1-c1nc(CS(=O)CC(=O)NCCc2ccc(Cl)cc2)c(C)o1 (centres undefined)	34!	n	n	n	-65!
Cc1cc(Br)ccc1OCCOCCN1CCCC1	n	n	n	-73.1	n
CCOC(=O)c1ccc2c(c1)N(CC(=O)Nc1ccc(CC)cc1)C(=O)c1ccccc1S2	n	n	n	x	n
O=C(OC[C@H]1O[C@](O)(COC(=O)c2cccnc2)[C@@H](OC(=O)c2cccnc2)[C@@H]1OC(=O)c1cccnc1)c1cccnc1	x	x	n	x	x
Clc1ccc(OCCN2CCCCC2)c(Cl)c1	n	n	n	-176	n
